Source: PubChem (National Center for Advancing Translational Sciences (NCATS))
ELG1 genotoxic = genotoxicity induction in ELG1-luciferase HEK293T cells | actives 1.3% (n = 330,000) | HEK293T ELG1-luciferase reporter, luminescence, 16 h | Potency, µM (titrated, usually from 46 µM), most hits filed as activators; also: nearly all actives have a fitted effect of over 60% in size
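After overnight (16 hr) compound treatment at 37 °C, ELG1-luciferase HEK293T cells were lysed with ONE-Glo; luminescence quantified 30 min later at room temperature.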
SMN2 splice up = enhancers of SMN2 splice variant expression | HEK293 SMN2-luciferase splicing reporter, luminescence, 30-36 h | Potency, µM (titrated, usually from 46.1 µM), hits mostly activators | actives 2.8% (n = 210,000); also: nearly all actives have a fitted effect of over 55% in size
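qHTS luciferase splicing reporter: luminescence rises when SMN2 exon 7 is included in transfected HEK293 cells. Compound exposure lasted 30-36 h at 37C, with 4.5 mM final sodium butyrate as control, followed by a ONE-Glo read.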
Rab9 promoter act = activates the Rab9 promoter | Huh7 Rab9 promoter-luciferase reporter, luminescence, 24 h | Potency, µM (titrated, usually from 9.22 µM), actives largely listed as activators | actives 2.8% (n = 320,000) | AID 485297; also: nearly all actives have a fitted effect of over 60% in size
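Cell-based reporter: Huh7 stable for Rab9 promoter-driven luciferase, plated in reduced-serum medium with 10% FBS at 1500 cells/well, compound-treated 24 h at 37 °C, luminescence read after 10 min reagent.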
FLuc counter = counter-screen for miR-21 project: firefly luciferase inhibitors or activators; Potency, µM (top dose mostly 57.5 µM), most hits filed as inhibitors; purified FLuc, Km substrates, luminescence inhibition; P08659; actives 6.9% (n = 360,000); also: nearly all actives have a fitted effect of over 55% in size
Target sequence (P08659 whole entry, looked up): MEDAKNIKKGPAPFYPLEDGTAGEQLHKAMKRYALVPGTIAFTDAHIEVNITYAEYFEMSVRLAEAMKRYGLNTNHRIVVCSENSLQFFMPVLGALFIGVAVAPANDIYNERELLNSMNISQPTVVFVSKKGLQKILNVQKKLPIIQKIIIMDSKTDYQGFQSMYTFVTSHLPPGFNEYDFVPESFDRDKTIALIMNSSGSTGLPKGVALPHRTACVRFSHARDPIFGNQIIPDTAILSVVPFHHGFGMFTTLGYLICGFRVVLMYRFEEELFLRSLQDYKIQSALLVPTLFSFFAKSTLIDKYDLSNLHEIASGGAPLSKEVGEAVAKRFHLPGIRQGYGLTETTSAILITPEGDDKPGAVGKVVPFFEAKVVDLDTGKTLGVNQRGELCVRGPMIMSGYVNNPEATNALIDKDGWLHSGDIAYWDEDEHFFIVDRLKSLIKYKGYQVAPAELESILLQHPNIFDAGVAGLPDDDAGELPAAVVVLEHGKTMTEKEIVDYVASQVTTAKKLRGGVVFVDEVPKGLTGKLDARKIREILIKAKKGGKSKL
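Biochemical qHTS of compounds, final roughly 60 µM downward over six points, against 10 nM purified firefly luciferase using Km concentrations of substrates (10 uM D-luciferin, 10 uM ATP) in Tris acetate pH 7.5 buffer; luminescence output.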
ELG1 repair inh = ELG1-dependent DNA repair inhibition | HEK293T ELG1-luciferase reporter, luminescence, 16 h; DNA damage induced by 5-fluorouridine | actives 2.3% (n = 330,000) | Potency, µM (series often up to 46.1 µM), actives largely listed as inhibitors; also: nearly all actives have a fitted effect of over 55% in size
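5-Fluorouridine DNA damage + compound/DMSO, 2,000 cells/well, 16 h, 37 °C/5% CO2. ONE-Glo, 30 min RT, luminescence. Readout = decrease in reporter signal.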
NPC1 promoter act = NPC1 promoter activation; Potency, µM (top dose mostly 9.22 µM), hits mostly activators; actives 2.4% (n = 320,000); Huh7 NPC1 promoter luciferase reporter, 24 h; also: nearly all actives have a fitted effect of over 60% in size
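In 1536-well qHTS, Huh7 cells harboring an NPC1 promoter–luciferase construct received compound for 24 h; activation was quantified by luminescence following luciferase reagent addition.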
Numbers stand for hits; 0 = inactive; ? = inconclusive; - = not tested or not shown; [ ] = dose if it differs, or a comment. An excerpt weighted towards active compounds, which were near 9.2% of everything screened. Calls follow the shape of the dose curve; as a rule, active = well fitted curve in the direction sought with a large enough effect; inconclusive = small, poorly fitted or top-dose-only effect, or another doubt; inactive = no such curve, though single readings can be large; an effect the other way counts as inactive or inconclusive.

SMILES	ELG1 genotoxic	SMN2 splice up	Rab9 promoter act	FLuc counter	ELG1 repair inh	NPC1 promoter act
COc1ccc(/C=N/NC(=O)CSc2nnc(C)n2-c2ccccc2)c(OC)c1OC	0	0	0	0	?	0
O=C(NCCc1ccccc1)c1ccc(CSc2nc3ccncc3n2Cc2ccc(F)cc2)cc1	-	0	-	0	-	-
CCn1c(SCC(=O)Nc2ccc(OC)cc2)nc2c(c1=O)SCC2	0	-	0	0	0	0
CCN1CCc2c(sc(NC(=O)C3COc4ccccc4O3)c2C(N)=O)C1 (stereo unspecified)	18.3µM	-	?	0	?	?
Nc1nc(CCl)nc(Nc2ccccc2)n1	0	-	0	?	0	0
CCN(CC)S(=O)(=O)c1cc(C(=O)NC2CCCCC2)ccc1C	?	?	3.98µM	7.57µM	?	2.82µM
CN(C)S(=O)(=O)c1cccc(C(=O)Nc2ccc3c(c2)CCC3)c1	3.98µM	-	0.631µM	1.69µM	?	1.26µM
COC(=O)C1C(=O)c2c([nH]c(C(=O)OCC3CCCO3)c2C)CC1C (stereo unspecified)	9.2µM	?	?	8.5µM	?	0
COc1ccc2nc(-c3ccc(N)cc3)[nH]c2c1	?	?	0	3.79µM	?	?
Cc1ccccc1NC(=O)Cc1c(O)c2ccccc2[nH]c1=O	0	0	0	0	0	0
CCS(=O)(=O)N1Cc2ccccc2CC1C(=O)Nc1ccc(C)cc1 (stereo unspecified)	?	0	0	?	?	0
COc1ccc(Nc2nc(-c3c[nH]c4ccccc34)cs2)cc1	0	?	0	15µM	?	0
CCOC(=O)c1oc2ccccc2c1N	0	0	0	0	?	0
O=S(=O)(Nc1ccc2c(c1)oc1ccccc12)N1CCCC1	0	0	0	?	0	0
CC(C)N(C(=O)[C@H]1C[C@H](CC(=O)NCc2cccc(C(F)(F)F)c2)C(=O)N2CCc3c([nH]c4ccc(Cl)cc34)[C@]12C)C(C)C	0	-	-	-	?	-
O=c1[nH]c(NC2CCCCC2)c([N+](=O)[O-])c(=O)[nH]1	0	0	0	0	0	0
COc1cc2sc(NC(=O)c3ccco3)nc2cc1Cl	2.31µM	-	0.562µM	?	?	0.708µM
Cc1ccc(C(=O)OCC(=O)c2ccc(Cl)s2)s1	?	-	0	2.7µM	?	0
CC(=O)Nc1ccc(NC(=O)C(=O)c2cn(CC(=O)N3CCCC3)c3ccccc23)cc1	0	-	0	0	0	0
CC(=O)c1cc2c(cc1NC(=O)c1ccc(Cl)cc1)OCCO2	0	-	0	0	?	0
Cc1ccc(-c2cc(-c3ccccc3Cl)[nH]n2)c(O)c1	?	12.6µM	?	0[2.3 µM]	?	?
O=C(CSc1nnc(CNC(=O)c2c(F)cccc2Cl)o1)Nc1ccccc1F	-	0	-	0	-	-
O=C(NCCN1CCN(c2cccc(Cl)c2)CC1)Nc1ccccc1C(F)(F)F	-	0	-	0	-	-
CCC(=O)Nc1ccc(NC(=O)c2ccccc2)nc1	?	4µM	0.45µM	6µM	?	1.3µM
N#Cc1c(NC(=O)c2ccc(Cn3cc(Br)cn3)o2)sc2c1CCCCC2	0	?	0	11µM	0	0
SMILES	ELG1 genotoxic	SMN2 splice up	Rab9 promoter act	FLuc counter	ELG1 repair inh	NPC1 promoter act
O=C(c1cnn2c(C(F)(F)F)cc(-c3ccccc3)nc12)N1CCCCC1c1cccnc1 (stereo unspecified)	0	0	0	0	?	0
CCOc1ccc(C2C(C(=O)OC)=CN(C(C)c3ccccc3)C=C2C(=O)OC)cc1 (stereo unspecified)	0	-	0	0	0	0
Cc1[nH]n(-c2ccccc2)c(=O)c1N=Nc1ccccc1O	0	-	0	8.49µM	?	0
CCOC(=O)C1CCN(C(=O)COc2ccc(N(C)S(=O)(=O)c3ccc(C)cc3)cc2)CC1	0	0	0	0	0	0
O=C(NC1=NCCS1)c1cccc(OC(F)F)c1	5.8µM	11µM	1.3µM	12µM	?	2.2µM
CN(/N=C\c1ccc(O)c(O)c1)c1nc(-c2ccccc2)cc(-c2ccccc2)n1	0	0	0	0	13µM	0
CCc1nnc(NS(=O)(=O)c2ccc(N/C=C\C(=O)c3cccc4ccccc34)cc2)s1	0	0	0	0	0	0
Cn1ccnc1C(OC(=O)c1ccccc1)C(F)(F)F (stereo unspecified)	0	-	0	0	0	0
Oc1oc(-c2ccco2)nc1C=Nc1ccccc1	0	-	0	0[2.3 µM]	0	0
CCOC(=O)c1sc(NC(=O)C(OC(C)=O)c2ccccc2)nc1C (stereo unspecified)	0	35.5µM	0	0	?	0
COc1ccc([C@@H]2CC=C(C(=O)O)CN2S(=O)(=O)c2ccc(C)cc2)cc1OC	0	-	0	0	0	0
Cn1c(=O)c2c(nc(NCc3ccc4c(c3)OCO4)n2C)n(C)c1=O	0	32µM	0	0	0	0
CCCCC(=O)Nc1ccc(N2CCN(c3ccc(F)cc3)CC2)cc1	0	-	0	0	0	0
O=C(CSc1nnc(SCc2ccccc2)s1)N/N=C/c1c(Cl)cccc1Cl	0	0	0	?	0	0
CSC1=NC(=O)/C(=C/c2ccc(SC)cc2)S1	0	0	0	9.53µM	?	0
COc1cccc(-c2nc(N3CCCC3)c3ccccc3n2)c1O	0	-	0	15.1µM	?	0
Cc1nc2cc(NC(=O)NCc3ccc4c(c3)OCO4)ccc2o1	0	0	0	0	0	0
Cc1ccc(-c2nnc(Nc3ccccc3)c3ccccc23)cc1S(=O)(=O)NCc1nc2ccccc2[nH]1	-	0	-	0	-	-
Cc1ccc(C)c(Oc2coc3cc(OCC(=O)Nc4ccccc4C(C)C)ccc3c2=O)c1	0	0	0	0	26µM	0
CC(C)(C)CC(=O)Nc1nnc(CCc2ccccc2)s1	?	-	3.2µM	?	?	3.2µM
COc1ccc2c(c1-c1c3c(cc(Br)c1OC)CCCC3)CCCC2	-	0	-	-	-	-
O=C(CCCc1ccccc1)Nc1cccc(C(=O)O)c1	0	1.6µM	0.25µM	0.38µM	?	0.32µM
CCOc1ccc(-c2cc(C(=O)N3CCCC3)c3ccccc3n2)cc1	?	-	1.4µM	0.48µM	?	3.5µM
Cc1ccc(C)c(N=Cc2c(O)c3ccccc3oc2=O)c1	0	-	0	3.01µM	0	0
CCOc1ccc(CNC(=O)c2ccc(NC(=O)c3nsc4ccccc34)cc2)cc1	-	-	-	7.6µM	-	-
SMILES	ELG1 genotoxic	SMN2 splice up	Rab9 promoter act	FLuc counter	ELG1 repair inh	NPC1 promoter act
COc1ccc(CC(=O)Nc2cccc(-c3nnc(-c4cccc(C)c4)o3)c2)cc1OC	0	0	0	?	2.91µM	0
Cc1cc(C)n(CCN(C)C(=O)CCc2nnc(CCC3CCCCC3)o2)n1	?	-	?	15µM	?	?
CCc1nnc(NC(=O)Nc2ccc(OC)cc2)s1	?	0	?	16.9µM	?	?
Cc1ccc2c(c1)N(CC(=O)NCCCN1CC(C)CC(C)C1)C(=O)c1cccnc1O2 (stereo unspecified)	0	-	0	0	0	0
Cc1ccccc1CNC(=O)c1ccc(NC(=O)c2nsc3ccccc23)cc1	-	-	-	6.75µM	-	-
O=C(Nc1nc2c(s1)CCCC2)c1cc(-c2ccccc2)nc2ccccc12	0	0	0	?	0	0
COc1ccc(C(=O)Cn2nnc(-c3cccs3)n2)cc1	0	0	2.8µM	9.5µM	?	?
